According to PubChem BioAssay (Tox21):
Inconclusive results are not listed. Where a call stands in place of a potency, no number is given. Values without a mark were called inactive. Activity calls are given as the source filed them. Calls follow the shape of the dose curve; as a rule, active = well fitted inhibition curve with a large enough effect in the repeat runs; inconclusive = weak or mixed curves; inactive = flat fitted curve, though single readings scatter.

Test: qHTS assay to identify small molecule HDAC inhibitors (AID 1259364); also: nearly all actives have a fitted effect of over 45% in size; as to activity change, negative = inhibition: top concentration of the series differs between compounds
Settings: HCT-116 HDAC-Glo I/II luminescence, 2 h; series mostly up to 92.4 µM
Text: U.S. Tox21 Program National Center for Advancing Translational Sciences [NCATS] NIH Chemical Genomics Center [NCGC] U.S. Environmental Protection Agency [EPA] National Institutes of Environmental Health Sciences [NIEHS] National Toxicology Program [NTP] U.S. Food and Drug Administration [FDA] Tox21 Assay Overview: Histone deacetylases (HDACs) are a group of epigenetic enzymes that regulate gene expression by histone deacetylation. HDACs are capable of introducing epigenetic modifications and such aberrations contribute to the onset and progression of several human diseases, thus making HDACs a popular therapeutic target. For identifying endogenous class I/II HDAC inhibitors a homogenous, luminogenic HDAC I/II cell based assay was used to measure the relative activity of class I and II HDACs from cells. Wild type HCT-116 cells were used to screen Tox21 libraries for identifying class I/II HDAC inhibitors.
Tox21 Assay Protocol Summary: HCT-116 cells were dispensed at 1,500 per well in 5uL of culture medium into white solid bottom 1536-well plates (Greiner Bio-One, Monroe, NC) using a Multidrop Combi (Thermo Scientific, Waltham, MA) dispenser. The assay plates were incubated at 37 C and 5% CO2 for an overnight, and then 23nL of compounds dissolved in DMSO and positive control were transferred using a Pintool station (Wako, San Diego, CA). The assay plates were incubated at 37C and 5% CO2 for 2hr. After compound treatment, 4uL of HDAC-Glo reagent (Promega Corporation, Madison, WI) was added to each well of the assay plates using Flying Reagent Dispenser (FRD, Aurora Discovery, San Diego, CA) and incubated the assay plates at room temperature for 30min. The luminescence signal was quantified using a ViewLux plate reader (Perkin Elmer, Shelton, CT).
Potency is read from the fitted curve at half-maximal effect.

Q: For `CC(NCCC(c1ccccc1)c1ccccc1)c1ccccc1` (stereo not given), which Potency is on record?
A: inactive

Q: Which Potency does the source give for `CCOB(OCC)OCC` here?
A: inactive

Q: For `S=P(N1CC1)(N1CC1)N1CC1`, which Potency is on record?
A: inactive

Q: Which Potency does the source give for `c1cc2c3c(c1)ccc1cccc(c13)C2` here?
A: inactive

Q: For `CC(C)CCOCCC(C)C`, which Potency is on record?
A: inactive

Q: With `Brc1ccccc1-c1ccccc1` as the molecule, how does the Potency read?
A: inactive

Q: Which Potency does the source give for `CC=O` here?
A: inactive

Q: Which Potency does the source give for `O=S(=O)(O)CCCN1CCOCC1` here?
A: inactive

Q: Which Potency does the source give for `C=CCCCCCCC=C` here?
A: inactive

Q: Which Potency does the source give for `CN(C)CCOC(c1ccccc1)c1ccccc1` (tested in a mixture with another compound) here?
A: inactive

Q: Which Potency does the source give for `CC(C)=C1CC[C@@H](C)CC1=O` here?
A: inactive

Q: For `C[Si](C)O[Si](C)C`, which Potency is on record?
A: inactive

Q: With `CC(C)c1cccc(C(C)C)c1N1C(=O)c2ccc(O)cc2C1=O` as the molecule, how does the Potency read?
A: inactive

Q: Which Potency does the source give for `c1ccc(Sc2ccccc2)cc1` here?
A: inactive

Q: Which Potency does the source give for `CCCCOc1ccc(C(=O)CCN2CCCCC2)cc1` here?
A: inactive

Q: With `CN(Cc1cc(Br)cc(Br)c1N)C1CCCCC1` as the molecule, how does the Potency read?
A: inactive

Q: Which Potency does the source give for `CCCCCCCCCCc1ccccc1` here?
A: inactive

Q: For `N#CSCSc1nc2ccccc2s1`, which Potency is on record?
A: 19.3 µM (active)

Q: With `CCc1c(Br)c(Br)c(Br)c(Br)c1Br` as the molecule, how does the Potency read?
A: inactive

Q: Which Potency does the source give for `C=C(C)C(=O)OCCC[Si](Cl)(Cl)Cl` here?
A: inactive

Q: Which Potency does the source give for `CC(=O)Nc1ccc(O)cc1` here?
A: inactive

Q: With `CCc1ccc(C)nc1` as the molecule, how does the Potency read?
A: inactive

Q: For `C[C@@]12C(=O)OC(=O)[C@]1(C)C1CCC2O1`, which Potency is on record?
A: inactive

Q: Which Potency does the source give for `CCCCOCC` here?
A: inactive

Q: For `CO[C@H]1C=CO[C@@]2(C)Oc3c(C)c(O)c4c(O)c(cc(O)c4c3C2=O)NC(=O)/C(C)=C\C=C/[C@H](C)[C@H](O)[C@@H](C)[C@@H](O)[C@@H](C)[C@H](OC(C)=O)[C@@H]1C`, which Potency is on record?
A: inactive

Q: Which activity change, negative = inhibition does the source give for `N[C@@H](CSSC[C@H](N)C(=O)O)C(=O)O` here?
A: -1.21% [at 0.349 µM]

Q: With `CCCCCCCC/C=C\CCCCCCCC(=O)OCCOC(=O)CCCCCCC/C=C\CCCCCCCC` as the molecule, how does the Potency read?
A: inactive

Q: With `CCCCCCCC/C=C/CCCOC(C)=O` as the molecule, how does the Potency read?
A: inactive

Q: For `CCOC(=O)[C@@](C)(N)Cc1ccc(O)c(O)c1`, which Potency is on record?
A: inactive

Q: Which Potency does the source give for `Clc1ccc(C(Cn2ccnc2)OCc2c(Cl)cccc2Cl)c(Cl)c1` (stereo not given) here?
A: inactive

Q: For `C[Si](C)(C)Cl`, which Potency is on record?
A: inactive

Q: Which Potency does the source give for `Cc1ccc(-n2[nH]c(C)c(N=Nc3cccc(-c4cccc(C(=O)O)c4)c3O)c2=O)cc1C` here?
A: inactive

Q: With `Clc1cccnc1` as the molecule, how does the Potency read?
A: inactive

Q: With `Cc1oc(-c2ccccc2)nc1CCOc1ccc(C[C@H](Nc2ccccc2C(=O)c2ccccc2)C(=O)O)cc1` as the molecule, how does the Potency read?
A: inactive

Q: For `CCCC(CC)CCCCCCCN` (stereo not given), which Potency is on record?
A: inactive

Q: With `CSc1c(Cl)c(Cl)c(Cl)c(Cl)c1Cl` as the molecule, how does the Potency read?
A: inactive

Q: Which Potency does the source give for `CC(C)c1ccccc1N` here?
A: inactive

Q: For `CN1CN(C)CN(C)C1`, which Potency is on record?
A: inactive

Q: With `C=CC(=O)OCCOCC(CC)(COCCOC(=O)C=C)COCCOC(=O)C=C` as the molecule, how does the Potency read?
A: inactive

Q: With `CCN(CC)c1cccc(C)c1` as the molecule, how does the Potency read?
A: inactive
